Measurements: ChEMBL document CHEMBL3988442, “University of Dundee, Small-Polar-MMV Screening Library” (2021)
Hit rate of the full screen: of about 66,000 compounds, about 960 (1.5%) showed an effect of 50% or more. Many of the other results were omitted from the sample, so strong results are more common in it than they were.

System: Trypanosoma brucei
Experiment: Trypanosoma brucei 72 hour study
Type: functional, organism-based
Parameters: scale not given: in the data most compounds retested in dose-response had high values

Structure (SMILES)	Percent Effect (30.3 µM, […])	Percent Effect (30 µM, 30.03 µM)
Cc1cc(SCC(=O)O)nc2nn(CC(F)F)c(C)c12	-20.88%	
CC(C)c1n[nH]c(C2CN(C(=O)CCn3ccccc3=O)CCO2)n1 (stereo unspecified)		52.13%
Cc1nsc(C(=O)NCCCc2ccccc2)n1		-6.915%
COc1cccc(-c2noc(-c3ccc(NCC(C)C)nc3)n2)c1OC		3.504%
Cc1nc(CN2CCCC(CCc3ccccc3C(F)(F)F)C2)co1 (stereo unspecified)	52.02%	
O=C(CCc1ccco1)N1CCCC(n2cccn2)C1 (stereo unspecified)	12.32%	
Cl.O[C@@H]1CN(Cc2ccc(F)cc2)CC[C@H]1NCc1ccccn1	5.839%	
Cc1ccc(C2COCCN2C(=O)c2ccc(F)c(F)c2)o1 (stereo unspecified)		29.67%
COc1cccc(C(=O)N2CCc3nc(C4CCCN4)ncc3C2)c1.Cl (stereo unspecified)	-17.69%	
Cn1ccnc1CN1CCC(F)(F)C2(CCN(c3cccnc3)C2)C1.O=C(O)C(F)(F)F.O=C(O)C(F)(F)F (stereo unspecified)	-58.8%	
Cc1nc(C2(O)CCCNCC2)sc1CCOc1ccccc1F.Cl (stereo unspecified)	74.4%	
COC1COC2(CCN(C(=O)c3ccccc3F)CC2)C1 (stereo unspecified)	-57.28%	
COCc1nc(N(C)C)ncc1C(=O)NC(C)c1ccccc1 (stereo unspecified)	-21.32%	
Cn1ccnc1C(=O)N1CCC2(CCN2c2ncccn2)C1.O=C(O)C(F)(F)F (stereo unspecified)	-37.97%	
CCN1C(=O)CC[C@]12CC[C@@H](NC(=O)c1cnccn1)CC2	-18.7%	
CC(C)c1nccc(CN(C)Cc2cnn(-c3ccccc3)c2)n1		6.527%
CC1=C[C@@H](CN2CCN(C)CC2)[C@H](C(C)C)C[C@H]1Cc1nnc(C)o1		28.22%
CC(C)CNC(=O)[C@H]1CCS(=O)(=O)[C@@H]2CN(Cc3ccc(Cl)cc3)C[C@H]12.O=C(O)C(F)(F)F		63.22%
Cc1cc(CN2CCC(CNS(=O)(=O)c3ccc(C)s3)CC2)c(C)o1	-7.383%	
Cn1cc(N2CCC3(CCCN(Cc4ccc(F)cc4)C3)C2=O)cn1.O=C(O)C(F)(F)F (stereo unspecified)		66.19%
COc1ccc(C2(NCc3c(C)nc4c(C)cccn34)CCCC2)cc1.O=C(O)CC(O)(CC(=O)O)C(=O)O	-8.607%	
O=C(O)C(F)(F)F.O=C(c1ncccn1)N1C[C@H]2CCC[C@@]2(COc2ccccn2)C1		19.9%
CC(C)CC1CC(=O)Nc2c1cnn2Cc1ccco1 (stereo unspecified)		-10.02%
CCn1ncc2c1C(COCC1CC1)CN(C(=O)c1ccncn1)C2.O=C(O)C(F)(F)F (stereo unspecified)		-0.6882%
CN(C)CCO[C@H]1CN(CC2CC2)[C@@H]2CCCO[C@H]12.O=C(O)C(F)(F)F.O=C(O)C(F)(F)F	15.45%	
Cc1cccc(CNCC2COC3(CCCCC3)O2)c1C (stereo unspecified)		-30.8%

Structure (SMILES)	Percent Effect (30.3 µM, […])	Percent Effect (30 µM, 30.03 µM)
COc1cccc(CN2CCC(O)(c3ccc(C)cn3)CC2)c1OC	-256.8%	
CCc1ccc(S(=O)(=O)N2Cc3c(CN(C)C)nn(C)c3C2)cc1.O=C(O)C(F)(F)F	-1.293%	
Cc1cccnc1NCCNC(=O)c1cnc(-c2ccccn2)nc1O		99.84%
CN(C)CCNC(=O)C1Cc2nc(-c3ccsc3)sc2N1CC1CC1.O=C(O)C(F)(F)F (stereo unspecified)	5.041%	
N#Cc1cn(C2CC2)c(=O)n(Cc2ncc(-c3cccs3)o2)c1=O	55.83%	
CN(C)S(=O)(=O)c1ccc(-c2nc(C#N)c(NC(C)(C)C)o2)o1.Cl		94.64%
CN(C)c1ccc(CNC2=NCCCN2)cc1.I	99.22%	
COc1cccc(OC)c1CN1CC(=O)N(c2ccc(C)cc2)CC1C (stereo unspecified)		102.6%
CN1C(=O)CC[C@]12CC[C@@H](NCc1ccsc1)CC2.O=C(O)C(F)(F)F	8.729%	
CN1CCN(c2cc(NC(=O)Cn3ccc4ccccc43)ncn2)CC1	101.2%	
NC(=O)c1ccccc1NC(=O)CCN1CCN(c2ccccc2)CC1		4.761%
I.c1ccc(OCCNC2=NCCCN2)cc1		-0.004482%
Cn1cc(CN2CCC(F)(F)C3(CCN(c4cccnc4)C3)C2)cn1.O=C(O)C(F)(F)F.O=C(O)C(F)(F)F (stereo unspecified)	3.133%	
Cn1nc(C(=O)NCc2cccnc2)c2c1CCS(=O)(=O)C2	-19.1%	
CN(C[C@@H]1CCC[C@@H]2CN(c3ncccn3)C[C@@H]21)C1CC1.O=C(O)C(F)(F)F	-3.838%	
CC1(C(=O)N2CCOCC2)CNCCO1.Cl (stereo unspecified)	-3.709%	
O=C(Cn1ccc2ccccc21)Nc1cc(N2CCOCC2)ncn1	-10.05%	
O=C(COCC(F)(F)F)NS(=O)(=O)c1ccc2c(c1)OCCCO2	-2.455%	
CN(C)C(=O)[C@]12CCCN(CC3CC3)C[C@H]1CN(c1ccccn1)C2.O=C(O)C(F)(F)F.O=C(O)C(F)(F)F	0.08001%	
COCC1CN(C(=O)Nc2cc(Cl)cc(Cl)c2)CCO1 (stereo unspecified)	-16.88%	
CCOCc1ccc(CNC2=NCCCN2)cc1.I	-5.411%	
Cc1nc(CN2CC[C@H](OCC3CC3)[C@@H]2Cc2cccnc2)cs1.O=C(O)C(F)(F)F.O=C(O)C(F)(F)F	-53.44%	
COCCN1CCC(CNC(=O)C2(c3cccc(Cl)c3)CC2)C1 (stereo unspecified)	10.42%	
COc1cc([C@@H]2N[C@H](c3nccs3)Cc3ccsc32)cc(OC)c1OC	-6.656%	
CCOc1ccc([C@@H]2N[C@H](c3nccs3)Cc3ccsc32)cc1OC	10.72%	
